# Test results reported in paper PMC5540273 (PLoS ONE, 2017).
# How the values were obtained:
# Details in all cases: concentration: 1 μM,replicates: in singlicate; n = 1
# MTOR = tested on: MTOR
# MUSK = tested on: MUSK
# MYLK2 = tested on: MYLK2
# MYLK4 = tested on: MYLK4
# MYLK = tested on: MYLK
# MYO3A = tested on: MYO3A
# MYO3B = tested on: MYO3B
# NDR1 = tested on: T1, NDR1
# T1 construct: gene STK38
# NDR2 = tested on: NDR2
# NEK10 = tested on: NEK10
# 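Note: KINOMEscan kinase panel screen.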
Structure (SMILES),%Inh (MTOR) [%],%Inh (MUSK) [%],%Inh (MYLK2) [%],%Inh (MYLK4) [%],%Inh (MYLK) [%],%Inh (MYO3A) [%],%Inh (MYO3B) [%],%Inh (NDR1) [%],%Inh (NDR2) [%],%Inh (NEK10) [%]
FC(F)(F)c1cc(Br)cc(Nc2nccc(-c3cnn4ncccc34)n2)c1 [GW810578],0,18,1,29,8,9,8,19,13,40
CS(=O)c1ccc(-c2coc3ccc(-c4n[nH]c(=O)o4)cc23)cc1 (stereo not drawn),17,0,20,24,41,0,0,2,22,56
CN(c1ccccc1CNc1nc(Nc2ccc3c(c2)CC(=O)N3)ncc1C(F)(F)F)S(C)(=O)=O,21,71,4,2,0,0,0,33,12,0
CS(=O)(=O)c1cccc(CNc2nc(Nc3ccc4c(c3)[C@@H]3C[C@@H]4CNC3=O)ncc2C(F)(F)F)c1,12,26,12,0,12,13,54,85,6,0
CN(c1ccc2c(c1)nc(NCc1ccc(F)cc1)n2C)c1ccnc(Nc2ccc(CS(C)(=O)=O)cc2)n1.Cl [GW813244],0,51,0,13,1,0,45,31,0,10
Cl.c1ccc(Oc2ccc(Nc3ccnc4cc(-c5ccc(CN6CCNCC6)o5)ccc34)cc2)nc1 [GW567142],0,0,0,8,1,7,0,10,4,3
Cc1nnc(-c2ccc3occ(-c4ccc(S(C)=O)cc4)c3n2)o1 (stereo not drawn),0,0,6,0,0,0,0,0,0,0
COC(=O)c1cccc(NC(=O)NC2CCN(c3ccnc(Nc4cc(OC)c(OC)c(OC)c4)n3)C2)c1 (stereo not drawn) [GSK1379767],26,5,25,14,11,43,0,18,38,3
OCCn1cc(-c2cnc3nnn(Cc4ccc5ncccc5c4)c3n2)cn1,52,0,0,0,3,0,0,7,4,0
C[C@@H]1CNc2c(sc3ccc4nc(-c5ccc(O)cc5)ccc4c23)C(=O)N1,0,0,14,10,65,22,93.2,26,0,7
C[C@@H]1CCN(C(=O)N2CCCC2)C[C@@H]1N(C)c1ncnc2[nH]ccc12,8,0,5,3,2,1,0,4,0,30
CCn1c(-c2nonc2N)nc2cncc(CNC3CCNCC3)c21.Cl [SB-747651],30,9,4,0,8,5,0,1,0,20
Cn1ccc2ncnc(Oc3ccc(NC(=O)Nc4cc(C(C)(C)C)on4)c(Cl)c3)c21,37,80,13,0,17,0,40,0,1,0
CN1CCN(CCCNc2nccc(-c3c(-c4ccc(F)cc4)nn4cc(C(N)=O)ccc34)n2)CC1 [GW622475],5,6,10,5,26,10,0,33,0,25
NC(=O)Nc1sc(-c2ccc(F)cc2)cc1C(N)=O [GW789449],23,0,11,97.8,10,0,0,3,7,3
COC(=O)c1cccc(NC(=O)NC2CCN(c3ccnc(NCc4ccc(F)cc4)n3)CC2)c1 [GSK1379860],23,0,7,0,0,0,0,0,0,1
Cn1ccc2ncnc(Oc3ccc(NC(=O)Nc4cccc(C(F)(F)F)c4)c(F)c3)c21,10,99.4,0,7,19,8,49,10,8,7
CC(=O)Nc1nc2cnc(Nc3cc(NC(=O)c4cccc(CC(C)(C)C#N)c4)ccc3C)nc2s1,14,2,0,14,42,25,0,0,13,0
NC(=O)c1ccc(-c2cc3ncnc(SCC(=O)O)c3s2)cc1,39,0,0,0,0,0,3,31,0,0
COc1cc2nccc(Nc3ccc(Oc4ccccc4)cc3)c2cc1OC.Cl [GI261656],10,0,0,0,7,6,0,0,29,18
COc1cc2ncn(-c3cc(OCC4CCCCC4)c(C(N)=O)s3)c2cc1OC [GSK204559],7,4,9,85,20,0,0,11,0,4
O=C(NCC1CC1)c1ccc(-c2cc(C(=O)NC3CC3)ccc2F)cc1 [GW810445],21,0,0,0,0,0,8,0,7,0
O=C(Nc1n[nH]c2cc(-c3ccco3)ccc12)C1CC1 [SB-737447],0,0,86,6,44,14,0,0,22,0
C[C@@H](Oc1cc(-n2cnc3cc(-c4cnn(C)c4)ccc32)sc1C(N)=O)c1ccccc1Cl [GSK580432],14,64,65,22,17,17,0,15,0,30
CCN1CCN(CCCC(=O)Nc2n[nH]c3nc(-c4ccc(O)cc4)c(Br)cc23)CC1 [SB-731579],0,0,98.5,1,0,62,17,0,0,0
CS(=O)(=O)Nc1ccc(-c2ccnc3[nH]ccc23)cc1 [GSK993273],9,24,27,95.5,43,0,0,20,6,71
Cc1ccc(C(=O)Nc2ccc(Oc3ccc4nc(NC(=O)C5CC5)cn4c3)c(F)c2)c(=O)n1-c1ccccc1,0,99.8,0,0,15,0,4,8,0,0
Cn1ccc2ncnc(Oc3ccc(NC(=O)Nc4cccc(C(F)(F)F)c4)c(Cl)c3)c21,33,94.6,21,5,3,0,22,17,0,0
Cn1ccc2ncnc(Oc3ccc(NC(=O)Nc4cnn(C(C)(C)C)c4)c(Cl)c3)c21,0,21,4,11,0,1,9,6,8,14
Cc1n[nH]c2cc(Nc3ccnc(Nc4cccc(CN5CCOCC5)c4)n3)ccc12 [GW682569],14,15,9,17,21,22,0,25,14,9
